This is a sample that favours compounds with a hit; in the whole collection about 6.5% have one here.
HCMV antiviral – human cytomegalovirus inhibition | activity change, negative = inhibition, % at 57.5 µM | HFF cells, HCMV-luciferase reporter, 72 h; hits give low values | 410,000 tested, 4.5% active; in the data active means activity change below about -60%; inconclusive means no clear call, values can overlap the other calls; inactive means above about -39%
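Steps: HFFs plated, 16 h 37C; compounds added; HCMV-luciferase added to MOI 1 PFU/cell; 72 h 37C; OneGlo reagent, 5 min room temperature; luminescence read, normalized to controls.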
Vaccinia Venus – vaccinia inhibition (Venus reporter). Vaccinia virus Venus reporter expression, fluorescence. Potency, µM (doses to about 36.5 µM), for inactives: at the top dose activity change, negative = inhibition, usual class: inhibitors. 330,000 tested, 0.46% active; calls by dose curve; tested in A549 cells; further: potency means the concentration at half of the fitted maximal effect; nearly all actives have a fitted effect of over 30% in size
Lassa entry inh – Lassa virus entry inhibition; Lassa virus pseudotype entry inhibition, cell reporter; Potency, µM (top dose mostly 37.9 µM), without a hit: top-dose activity change, negative = inhibition, actives largely listed as inhibitors; 300,000 tested, 1.2% active; AID 540256; calls by dose curve; tested in HEK293 cells; further: potency means the concentration at half of the fitted maximal effect; nearly all actives have a fitted effect of over 50% in size
FMDV inh – blocks foot and mouth disease virus | FMDV antiviral cell-based qHTS | Potency, µM (series often up to 57.9 µM), inactives show at the top dose activity change, negative = inhibition, usual class: inhibitors | 410,000 tested, 1.2% active | AID 1159524; calls by dose curve; tested in HEK293T cells; further: read-out not given here; potency means the concentration at half of the fitted maximal effect; nearly all actives have a fitted effect of over 45% in size
MARV entry inh – blocks Marburg virus binding to or entry into cells; Marburg virus pseudotyped entry inhibition, cell reporter; Potency, µM (doses to about 37.8 µM), for the others: at the highest dose activity change, negative = inhibition, most hits filed as inhibitors; 300,000 tested, 1.8% active; calls by dose curve; tested in HEK293 cells; further: potency means the concentration at half of the fitted maximal effect
VACV mCherry inh – vaccinia inhibition (mCherry reporter). AID 720579. 310,000 tested, 0.63% active. Potency, µM (highest dose often 36.5 µM), for inactives: at the highest dose activity change, negative = inhibition, usual class: inhibitors. Vaccinia virus mCherry reporter infection, fluorescence; calls by dose curve; tested in A549 cells; further: potency means the concentration at half of the fitted maximal effect; nearly all actives have a fitted effect of over 35% in size
Starred values were filed as active, the others as inactive; [ ] = another dose, or the depositor's remark. On the % scale 0 is the no-effect control and ±100 the full control effect.

For COc1ccc(OC)c(NC(=O)c2cccc(N3C(=O)C4C5CCC(C5)C4C3=O)c2)c1 (stereo not given) the results were HCMV antiviral -0.4, Vaccinia Venus -17.4%, Lassa entry inh inconclusive, FMDV inh 20µM*, MARV entry inh inconclusive and VACV mCherry inh -8.1%.
Cc1csc(NC(=O)C2=NN(c3ccccc3)C(=O)CC2)n1 was read as HCMV antiviral inconclusive, Vaccinia Venus -6.5%, Lassa entry inh 0.9%, FMDV inh 5.0%, MARV entry inh 2.6%[46.1 µM] and VACV mCherry inh inactive.
Oc1ccc(N2CCN(C(=S)NCCc3ccccc3)CC2)cc1 was read as HCMV antiviral -70.1*, Vaccinia Venus inconclusive, Lassa entry inh inconclusive, FMDV inh 65.3%, MARV entry inh inconclusive and VACV mCherry inh 3.5%[1.46 µM].
Screening CCOc1ccccc1Nc1sc(C(=O)c2ccc(Cl)cc2)c(N)c1S(=O)(=O)c1ccccc1 returned HCMV antiviral 20.1, Vaccinia Venus -8.5%, Lassa entry inh inconclusive, FMDV inh -19.5% and VACV mCherry inh -10.3%.
For CC1=C(C(=O)OCc2ccccc2)C(c2ccc(Br)cc2)NC(=O)N1CCCCCC(=O)O (stereo not given) the results were HCMV antiviral 40.8, Vaccinia Venus 1.7%, FMDV inh -22.6% and VACV mCherry inh -3.6%.
Screening Cc1cc(C)c2nccc(C)c2c1 returned Vaccinia Venus -8.5% and VACV mCherry inh -11.8%.
For CNS(=O)(=O)c1cc(-c2nnc(Nc3cc(C)ccc3C)c3ccccc23)ccc1C the results were HCMV antiviral -77.9*, Vaccinia Venus -14.4%, Lassa entry inh inconclusive, FMDV inh 9.0% and VACV mCherry inh -22.3%.
Screening CCN(CC)CC#CCC(O)(c1ccccc1)c1ccc(Br)cc1 (stereo not given) returned HCMV antiviral -61.8*, Lassa entry inh inconclusive, FMDV inh -21.4% and MARV entry inh 23.1µM*.
For CC(=O)Nc1cccc(-c2cn3ccc(C)cc3n2)c1 the results were HCMV antiviral 73.1 and FMDV inh 65.3%.
Cc1cccc(N=C2NC(=O)C(CO)(CO)S2)c1 was read as HCMV antiviral 0.8, Vaccinia Venus -5.7%, Lassa entry inh inconclusive, FMDV inh -0.9%, MARV entry inh 20.7% and VACV mCherry inh inactive.
Screening CC1CCCC(NCC(O)COC(c2ccc(F)cc2)c2ccc(F)cc2)C1C (stereo not given) returned HCMV antiviral -97.2*, Vaccinia Venus inconclusive, Lassa entry inh inconclusive, FMDV inh inconclusive, MARV entry inh inconclusive and VACV mCherry inh inconclusive.
`Cc1ccc2oc(-c3cccc(NC(=O)COc4ccc(Cl)cc4)c3C)nc2c1` gave Vaccinia Venus -11.7% and VACV mCherry inh inactive.
For Cc1ccc(CNC(=O)CN(Cc2cccs2)C(=O)C2(C)CC(=O)N=C3C=CC=CN32)cc1 (stereo not given) the results were HCMV antiviral -77.3*, Vaccinia Venus -5.0%, Lassa entry inh 7.8%, FMDV inh -9.1%, MARV entry inh 4.1% and VACV mCherry inh -8.0%.
c1ccc(-c2cn3nc4c(nc3n2)CCCC4)cc1 was read as HCMV antiviral 39.2, Vaccinia Venus -10.3%, Lassa entry inh 1.12µM*, FMDV inh 5.62µM*, MARV entry inh 1µM* and VACV mCherry inh -9.7%.
For O=S(=O)(c1ccc(NC(=S)NCCC(c2ccccc2)c2ccccc2)cc1)N1CCOCC1 the results were HCMV antiviral -98.9*, Vaccinia Venus 11.2µM*, Lassa entry inh 3.55µM*, FMDV inh inconclusive, MARV entry inh 10µM* and VACV mCherry inh 10µM*.
CCn1nc(C)cc1-c1nnc(Sc2ncc([N+](=O)[O-])s2)n1C was read as HCMV antiviral -96.3* and FMDV inh 28.2µM*.
CN(C)c1ccc(C2C=Cc3ccccc32)c2ccccc12 (stereo not given) was read as Vaccinia Venus 2.2% and VACV mCherry inh -13.3%.
`COc1c(/C=N/Nc2ccc([N+](=O)[O-])cc2[N+](=O)[O-])c(C)nn1-c1ccccc1` gave HCMV antiviral -16.1, Vaccinia Venus -7.5%, Lassa entry inh -3.1%, FMDV inh -3.5%, MARV entry inh 14.0% and VACV mCherry inh inactive.
Screening Cc1ccc(N2CC(c3nnc(Cc4ccc(F)cc4Cl)o3)CC2=O)cc1 (stereo not given) returned HCMV antiviral 5.0, Vaccinia Venus -2.9%, Lassa entry inh 15.2%[46.1 µM], FMDV inh -20.0%, MARV entry inh -0.3%[46.1 µM] and VACV mCherry inh -8.1%.
For O=C(Nc1ccc2ccccc2c1)C(=O)c1ccccc1F the results were HCMV antiviral -18.8.

Source: PubChem BioAssay (National Center for Advancing Translational Sciences (NCATS))
